The campaign covered roughly 16,000 compounds. About 5,700 (36%) were called active. Not shown: some 24% with an inconclusive outcome. The list shows a part of the results. A number with no mark means an inactive call. Calls follow the shape of the dose curve; as a rule, active = well fitted curve in the direction sought with a large enough effect; inconclusive = small, poorly fitted or top-dose-only effect, or effect the other way; inactive = no such curve, though single readings can be large or run the other way.
The compounds below were run against Cytochrome P450 1A2 (Homo sapiens) (UniProt P05177) (assay: Cytochrome panel assay with activity outcomes). Conditions: recombinant CYP, pro-luciferin dealkylation, luminescence, p450-cyp1a2; series mostly up to 57.1 µM.
Chain of Cytochrome P450 1A2 (Homo sapiens) (P05177 whole entry, looked up): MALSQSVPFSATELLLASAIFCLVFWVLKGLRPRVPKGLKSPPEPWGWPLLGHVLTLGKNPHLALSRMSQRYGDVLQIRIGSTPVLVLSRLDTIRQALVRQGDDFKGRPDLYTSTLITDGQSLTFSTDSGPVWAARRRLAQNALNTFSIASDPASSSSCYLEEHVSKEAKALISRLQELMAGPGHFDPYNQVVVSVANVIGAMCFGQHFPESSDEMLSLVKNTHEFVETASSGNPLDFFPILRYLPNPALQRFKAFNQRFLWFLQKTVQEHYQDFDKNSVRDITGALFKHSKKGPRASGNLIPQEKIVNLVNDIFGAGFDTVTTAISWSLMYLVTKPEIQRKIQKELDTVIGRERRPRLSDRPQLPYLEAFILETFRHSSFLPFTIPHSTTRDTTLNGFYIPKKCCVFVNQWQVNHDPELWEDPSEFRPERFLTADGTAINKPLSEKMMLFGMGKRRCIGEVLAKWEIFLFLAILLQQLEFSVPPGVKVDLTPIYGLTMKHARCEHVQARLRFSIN
% is scaled to controls: 0 for no effect and ±100 for the full control effect.

Structure (SMILES)	activity, negative = inhibition	AC50
S=C(Nc1ccccc1)Nc1nccs1		0.794 µM (active)
O=C(CCNS(=O)(=O)c1cccs1)N1CCCCCC1		inactive
O=c1cc(CF)[nH]c(=S)[nH]1	-23.3% [at 11.4 µM]	
C/C(=N\O)c1cccc[n+]1Cc1ccccc1	-0.979% [at 11.4 µM]	
Cc1ccc(C2(C)NC(=O)N(CC(=O)Nc3cc(C)on3)C2=O)cc1 (stereo unspecified)		inactive
CC(Oc1ccc(-c2ccccc2)c(F)c1)c1ccn(S(=O)(=O)c2ccc(Cl)cc2)n1 (stereo unspecified)		inactive
CO[C@H]1COC(=O)[C@@H](Cc2ccccc2)NC(=O)[C@@H](C)COC(=O)C/C=C\[C@@H]1C	-3.6% [at 11.4 µM]	
Cc1cccc(C)c1NC(=O)CS(=O)CC(=O)NCCCc1ccccc1 (stereo unspecified)		inactive
Cc1nc2ccccn2c1/C(O)=C1\C(=O)C(=O)N(CCCn2ccnc2)C1c1ccncc1 (stereo unspecified)		inactive
COc1cccc(Nc2ncc3nc(C)c(=O)n(Cc4cccs4)c3n2)c1		2.51 µM (active)
CCC(=O)NNc1cc(=O)c2c(=O)n(C)c(=O)n(C)c2[nH]1		2.82 µM (active)
CC(=O)OC[C@@H]1O[C@@H](O/N=C2/C[C@@H](O)[C@@H](O)[C@@H]3[C@@H]4C(=O)N(C(C)(C)C)C(=O)[C@H]4CC[C@@H]23)[C@H](OC(C)=O)[C@H](OC(C)=O)[C@@H]1OC(C)=O	-1.47% [at 11.4 µM]	
Cc1cc(C)c(C#N)c(OCC(=O)c2ccc(Br)cc2)n1		1.26 µM (active)
COC(=O)[C@@]1(Cc2ccc(F)cc2)[C@H]2c3cc(C(=O)N4CCCC4)n(Cc4ccc(C)c(F)c4F)c3C[C@H]2CN1C(=O)c1ccccc1		inactive
CCOC(=O)C1=C(O)C(=O)N(Cc2ccccc2)C1		1 µM (active)
O=C(Cc1cccs1)N1CCC(c2nc3c(nnn3Cc3ccccc3Cl)c(=O)[nH]2)CC1		6.31 µM (active)
COc1ccccc1-c1cc(NCc2cnc(C)cn2)ncn1		12.6 µM (active)
CCCN(CCC)C(=O)[C@@H](CCC(=O)O)NC(=O)c1ccccc1		inactive
COc1cccc(Nc2ncc3nc(CCc4ccccc4)c(=O)n(CCC#N)c3n2)c1		inactive
O=C(/C=C\c1ccc(O)c(O)c1)O[C@@H]1C[C@](O)(C(=O)O)C[C@@H](O)[C@@H]1O		inactive
CC1(C)OC(=O)N(Cc2ccco2)C1(C)O (stereo unspecified)		inactive
CN(C)CC(C)(C)CN1c2ccccc2Sc2ccccc21	-17.7% [at 11.4 µM]	
CC1(C)OC(=O)C(=CNc2cccc(O)c2)C(=O)O1		12.6 µM (active)
Cc1cc(Cl)ccc1OCC(=O)NCc1ccncc1		1.12 µM (active)

Structure (SMILES)	activity, negative = inhibition	AC50
Cn1c(=O)c2c(nc(N/N=C\c3ccccc3C(=O)O)n2C)n(C)c1=O	5.78% [at 11.4 µM]	
CCOC(=O)C1CCN(C(=O)C2CCN(c3nc4ccc(OC)cc4s3)CC2)CC1		inactive
COc1cccc(OCC(=O)NN=C2c3ccccc3-c3ccccc32)c1		0.501 µM (active)
Cn1cc(/C=N/n2cnc3sc4c(c3c2=O)CCCC4)c2ccccc21		14.1 µM (active)
N#Cc1cccc(NC(=O)N2CCC3(CC2)CCN(C(=O)c2ccco2)CC3)c1		inactive
CCN(CC)c1ccc2cc(C(C)=O)c(=O)oc2c1		0.891 µM (active)
CCC(=O)Nc1ccccc1C(=O)OCC(=O)c1cccc2ccccc12		2.51 µM (active)
CCN1C(=O)[C@@H]2[C@H]3C(=CC[C@@H]2C1=O)C1(OCCCO1)[C@H]1O[C@@H]1[C@H]3O	-2.44% [at 11.4 µM]	
COc1ccc2c(c1)c(=O)oc1c(C)c(OCC(=O)N3CCc4ccccc4C3)ccc12		2 µM (active)
O=C(/C=C\c1ccc2c(c1)OCO2)c1ccc(F)cc1	-4.56% [at 11.4 µM]	
Cc1cccc(C)c1OC[C@@H](N)C(C)C		12.6 µM (active)
CCN1CCc2nc(N)oc2CC1		inactive
CCOc1ccc(C2C(C(=O)O)c3ccccc3C(=O)N2CCN2CCOCC2)cc1 (stereo unspecified)		inactive
CNC(=O)c1nnn(Cc2ccccc2)c1NC(=O)C(F)(F)F		inactive
CN1CCc2c(c3ccccc3n2Cc2ccccc2)C1		5.01 µM (active)
N#Cc1ccc(C(c2nnnn2C2CCCC2)N2CCC(Cc3ccccc3)CC2)cc1 (stereo unspecified)		inactive
CSc1nnc(-c2sc(-c3ccccc3)nc2C)n1C		11.2 µM (active)
CC(C)C(=O)NCCCc1ccccc1		inactive
O=C(NCC(c1cccnc1)N1CCOCC1)Nc1ccccc1 (stereo unspecified)		inactive
NS(=O)(=O)c1ccc(N=C2C(=O)Nc3ccccc32)cc1	-12.7% [at 2.29 µM]	
C/C(=N\N=C(c1ccccc1)c1ccccc1)c1cccs1		1.41 µM (active)
Cc1ccc(S(=O)(=O)NCCn2c(C)cc3ccccc32)cc1		15.8 µM (active)
CCNc1ncc2nc(-c3ccc(F)cc3)c(=O)n(C)c2n1		0.501 µM (active)
CCN1C(=O)C(O)(CC(=O)/C=C/C=C/c2ccccc2)c2ccccc21 (stereo unspecified)		10 µM (active)

Structure (SMILES)	activity, negative = inhibition	AC50
COC(=O)c1ccccc1OCC(=O)N1CCN(c2ccc(OC)cc2)CC1		inactive
Cc1ccc(/C=C/c2ccc(=O)n(Cc3ccc(Cl)cc3Cl)n2)cc1		10 µM (active)
CCc1ccc(N(C(=O)c2csnn2)C(C(=O)NC(C)(C)C)c2ccncc2)cc1 (stereo unspecified)		22.4 µM (active)
COc1cc(-c2ccc(N=Nc3ccc4c(S(=O)(=O)O)cc(S(=O)(=O)O)c(N)c4c3O)c(OC)c2)ccc1N=Nc1ccc2c(S(=O)(=O)O)cc(S(=O)(=O)O)c(N)c2c1O		12.6 µM (active)
CCCC(C(=O)OCCN(CC)CC)(c1ccccc1)c1ccccc1		inactive
O=C(Cc1ncc(C(F)(F)F)cc1Cl)Nc1cccc(Br)c1		17.8 µM (active)
OCCNc1ncnc2c1ncn2[C@@H]1O[C@@H](CO)[C@H](O)[C@@H]1O	-20.3% [at 11.4 µM]	
CCOc1ccccc1CNCCN1CCOCC1		inactive
COc1ccc2[nH]cc(CCNc3nc(-c4ccc(N(C)C)cc4)nc4ccccc34)c2c1		1.26 µM (active)
CN1[C@@H]2CC[C@H]1CC(OC(c1ccccc1)c1ccccc1)C2 (stereo partly specified)		inactive
NCCC(=O)O		inactive
C#CCSc1nnc(-c2cc3c(C(F)(F)F)nn(C)c3s2)n1C		1.12 µM (active)
Cc1cc2nc(CCN(C(=S)NCC(C)C)C3CCCC3)[nH]c2cc1C		3.16 µM (active)
C[n+]1ccc(/C=C/c2ccc(Br)cc2)cc1		inactive
Cc1onc(-c2ccccc2Cl)c1C(=O)Nc1nnc(Cc2ccc(Cl)cc2)s1		inactive
CCCCn1nc2cc(C(=O)NCC3CC3)ccc2c1OCC		inactive
CC(C)(C)NC[C@H](O)COc1cccc2c1CCCC2=O		inactive
CC(=O)NN1C(=O)c2ccc(Oc3cccc([N+](=O)[O-])c3)cc2C1=O		inactive
Cc1c(C)c2c(c(C)c1O)CC[C@@](C)(CCC[C@@H](C)CCC[C@@H](C)CCCC(C)C)O2		inactive
COc1ccc(CCN2CC34C=CC(O3)C(C(=O)NCc3ccccc3)C4C2=O)cc1OC (stereo unspecified)		inactive
CC(C)NNC(=O)c1ccncc1		inactive
CN1c2ccccc2Oc2c(c(=O)n(C)c(=O)n2C)C1c1cccc([N+](=O)[O-])c1 (stereo unspecified)		inactive
COC(=O)N1CCC2(CC1)CN(C(=O)Nc1ccccc1)C2		inactive
C=CCNS(=O)(=O)c1cccc2cc(C(=O)O)c(O)cc12		1.58 µM (active)

Structure (SMILES)	activity, negative = inhibition	AC50
N#CCCn1c(=O)c(CCc2ccccc2)nc2cnc(Nc3ccccc3)nc21		inactive
CSc1c(-c2ccccc2)nc2ccccc2c1C(=O)O		inactive
O=C(O)C1C2CCC(C2)C1C(=O)NCc1ccco1 (stereo unspecified)		inactive
CC1(C)O[C@H]2C[C@@H]3[C@H]4CCC5=CC(=O)CC[C@@]5(C)[C@]4(F)[C@@H](O)C[C@@]3(C)[C@@]2(C(=O)CCl)O1		inactive
C/C(=N\N1CCN(C2c3ccccc3-c3ccccc32)CC1)c1cccnc1		12.6 µM (active)
O=C1CCC(c2ccccc2)=NN1c1nc2ccccc2s1		0.398 µM (active)
Cc1cc(C(=O)NNCc2ccccc2)no1		12.6 µM (active)
Cc1nn(S(=O)(=O)c2cccs2)c(C)c1Sc1ccc([N+](=O)[O-])cc1		inactive
COc1ccc(Nc2ncc3c(n2)CC(c2ccc(C)cc2)CC3=O)cc1 (stereo unspecified)		14.1 µM (active)
CCN1CCCC1Cn1cnc2c([nH]c3ccc(C)cc32)c1=O (stereo unspecified)		15.8 µM (active)
CCn1c(-c2nonc2NC(=O)c2ccccc2)nc2ccccc21		0.891 µM (active)
CN1CCCC2(CCN(C(=O)c3cccn3C)CC2)C1		inactive
CCOC(=O)c1sc(C)c(C(=O)NCC(C)(C)CN(C)C)c1N		inactive
O=C(c1cnccn1)N1CCC2(CC1)CCN(c1ccccn1)CC2		inactive
COc1ccc(-c2csc(NC(=O)Cn3nc(C)cc3C)n2)cc1		3.16 µM (active)
COC(=O)c1cc(NC(=O)/C=C/c2ccc3c(c2)OCO3)cc(C(=O)OC)c1		12.6 µM (active)
O=C(O)CCC(=O)Nc1ccc(C(=O)N2CCCCC2)cc1		inactive
COc1ccc(C(=O)Nc2nc3c(s2)Cc2cc(OC)ccc2-3)cc1		4.47 µM (active)
CC(=O)c1[nH]c(C)c(C(C)=O)c1C		0.708 µM (active)
CN(Cc1cccc2ccccc12)Cc1cccc2ccccc12		3.16 µM (active)
N#[N+]c1ccc(Nc2ccccc2)cc1	-12.6% [at 11.4 µM]	
CCN(CC)S(=O)(=O)c1cccc2c(N(C)C)cccc12		7.08 µM (active)
CCCCN(CC)C(=O)Cc1ccccc1OC		14.1 µM (active)
O=C(O)Cc1c[nH]c2ccc(O)cc12		inactive
